Test results published in PubChem BioAssay AID488969 (Vanderbilt High Throughput Screening Facility, 2010).
The full ranking holds about 110,000 compounds; the median of “z-score” is about -0.1, and the highest 2% start at about 2. Shown is part of a subset that was picked to be rich in the highest values. Calls of active or inactive are those of the source.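 The calls were made as follows: active = z-score in the third read window above 3 or below -3; inactive = the rest.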

target: Metabotropic glutamate receptor 8 (Rattus norvegicus) (UniProt P70579); assay: rat mGluR8 modulators via GIRK flux, primary screen, cell-based, thallium flux, HTS (AID 488969); details: HEK293 rat mGluR8, GIRK (G protein-gated inwardly rectifying potassium channel) thallium flux, FluoZin2; at 10 µM; stronger effect = higher value; submaximal glutamate (EC20) added with thallium
Sequence (P70579 whole entry, looked up): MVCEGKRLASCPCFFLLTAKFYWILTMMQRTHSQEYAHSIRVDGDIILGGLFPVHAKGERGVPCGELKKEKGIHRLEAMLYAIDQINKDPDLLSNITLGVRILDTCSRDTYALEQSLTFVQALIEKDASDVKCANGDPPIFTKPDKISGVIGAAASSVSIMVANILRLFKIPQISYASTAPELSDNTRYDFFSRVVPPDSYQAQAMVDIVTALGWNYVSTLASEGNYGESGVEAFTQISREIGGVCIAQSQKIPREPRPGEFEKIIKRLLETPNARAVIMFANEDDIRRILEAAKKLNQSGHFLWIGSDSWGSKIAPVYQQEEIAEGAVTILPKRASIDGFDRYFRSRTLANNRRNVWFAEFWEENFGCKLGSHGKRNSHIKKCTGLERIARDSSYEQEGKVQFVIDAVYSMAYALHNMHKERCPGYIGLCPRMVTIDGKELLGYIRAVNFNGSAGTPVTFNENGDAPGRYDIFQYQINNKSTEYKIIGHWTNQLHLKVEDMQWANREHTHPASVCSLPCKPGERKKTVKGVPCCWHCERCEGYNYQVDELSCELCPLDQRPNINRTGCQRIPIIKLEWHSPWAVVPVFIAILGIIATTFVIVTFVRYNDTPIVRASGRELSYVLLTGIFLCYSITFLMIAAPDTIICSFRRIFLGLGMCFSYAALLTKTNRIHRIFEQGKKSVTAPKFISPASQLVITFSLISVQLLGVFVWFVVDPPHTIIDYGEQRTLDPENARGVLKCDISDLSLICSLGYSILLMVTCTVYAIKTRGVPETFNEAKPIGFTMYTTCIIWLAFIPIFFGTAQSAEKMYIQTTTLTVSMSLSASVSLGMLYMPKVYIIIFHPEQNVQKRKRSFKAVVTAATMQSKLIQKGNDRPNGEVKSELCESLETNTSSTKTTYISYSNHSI

Point of comparison: `O=C(Cn1cc(/C=N/O)c2ccccc21)N1CCOCC1`, z-score -0.312. Against it:
- O=C(NCc1ccco1)c1ccccc1F — higher, 0.717
- Cc1ccc(C)c(NC(=O)CNS(=O)(=O)c2ccccc2)c1 — higher, -0.144
- O=C(CSc1nnnn1-c1ccccc1)N1CCCc2ccccc21 — lower, -0.861
- Cc1ccc(NC(=O)CSc2nnc(-c3ccncc3)n2C)cc1C — higher, -0.215
- COc1cc(OC)c(NC(=O)c2cccc(F)c2)cc1Cl — higher, -0.155
- COc1ccc(CC(=O)N(c2ccccc2)c2nc(C)cs2)cc1 — lower, -0.721
- CCCCC(=O)Nc1ccc(NC(=O)C2CC2)cn1 — higher, 0.324
- CCCC(=O)Nc1ccc(NC(=O)c2cccc(OC)c2)nc1 — higher, 2.18
- CCCCC(=O)Nc1ccc(NC(=O)C2CC2)nc1 — higher, 0.252
- CCCC(=O)Nc1cc(C)c(NC(=O)C23CC4CC(CC(C4)C2)C3)cn1 — higher, 0.0448
- CCC(=O)Nc1ccc(NC(=O)c2cccc(OC)c2)nc1 — higher, 0.209
- COc1cccc(C(=O)Nc2ccc(NC(C)=O)cn2)c1 — higher, 0.157
- CCC(=O)Nc1ccc(NC(=O)C23CC4CC(CC(C4)C2)C3)cn1 — higher, -0.0944
- O=C(Nc1ccc(Cl)cn1)c1cccc(F)c1 — higher, 0.192
- C[N+]1=C(/C=C/Nc2ccccc2Cl)C(C)(C)c2ccccc21 — higher, 0.3
- COc1ccc(Cl)cc1NC(=O)NC(C)c1ccncc1 (configuration not stated) — higher, -0.275
- O=C(Nc1cc(C(F)(F)F)ccc1N1CCCC1)c1cccnc1 — higher, 0.0707
- C=CCn1c(COc2ccc(Cl)cc2)nnc1SCC(=O)N1CC(=O)Nc2ccccc21 — lower, -0.735
- Nc1nnc(Cc2ccccc2)s1 — higher, -0.122
- CC1CCc2nc(NC(=O)CN3CCN(Cc4ccc5c(c4)OCO5)CC3)sc2C1 (configuration not stated) — higher, 2.47
- CC1CCc2nc(NC(=O)Nc3ccc4c(c3)OCO4)sc2C1 (configuration not stated) — lower, -0.337
- CC1CCc2nc(NC(=O)CN3CCOCC3)sc2C1 (configuration not stated) — lower, -0.313
- CCc1ccc(/C=N/NC(=S)NCCc2ccccc2)cc1 — higher, 0.0899
- S=C(NCc1ccco1)N/N=C/c1ccc(Cl)cc1 — higher, 2.21
- S=C(NCCc1ccccc1)N/N=C/c1ccccc1Cl — higher, 0.283
- S=C(NCc1ccco1)Nc1cccc(Cl)c1 — higher, 0.899
- CN(C)c1ccc(/C=N/NC(=S)NCc2ccco2)cc1 — higher, 0.0065
- S=C(NCc1ccco1)N/N=C/c1ccccc1Cl — higher, 2.22
- Oc1ccc(/C=N/NC(=S)NCc2ccco2)cc1 — higher, 0.806
- S=C(NCc1ccco1)Nc1cc(Cl)c(Cl)cc1Cl — higher, 0.256
- S=C(NCCc1ccccc1)N/N=C/c1cccc(Cl)c1Cl — higher, 2.63
- COc1cc(/C=N/NC(=S)NCc2ccco2)cc(OC)c1OC — lower, -0.66
- CCN(CC)c1ccc(/C=N/NC(=S)NCc2ccco2)cc1 — higher, 0.137
- Cc1ccccc1N1C(=O)C(Oc2ccc(Cl)cc2)C1CNC(C)(C)C (configuration not stated) — higher, 0.46
- Cc1c(C)n(C)c2ccc(C(=O)Nc3cccc4ccccc34)cc12 — higher, 0.368
- O=C(O)c1ccc(N2C(=O)c3cccc(Oc4ccc(Cl)cc4)c3C2=O)cc1 — higher, 0.79
- CN(C)CCCNC(=O)COc1ccc(Br)cc1Cl — higher, 0.032
- CCc1ccc(/C=C/C(=O)c2ccc(S(=O)(=O)N(C)C)cc2)cc1 — lower, -0.379
- C(=C\c1ccccc1)/CSc1nnc(-c2ccccc2)n1Cc1ccco1 — lower, -0.701
- CC(C)COC(=O)c1nnsc1NC(=O)Nc1ccccc1 — higher, 0.142
- CNC(=S)N/N=C/c1ccccc1Cl — higher, 1.82
- O=[N+]([O-])c1ccc(Cl)c(/C=N/NC(=S)Nc2ccccc2)c1 — higher, 1.33
- CCOc1ccc(NC(=O)CSc2nnc(C3CC3)n2N)cc1 — higher, 0.0098
- O=C(CSc1nc2cc(Cl)ccc2s1)NCc1ccc2c(c1)OCO2 — higher, -0.0385
- COc1ccc(C2Nc3ccccc3C(=O)N2Cc2ccco2)cc1COc1ccc(F)cc1 (configuration not stated) — lower, -0.406
- Cc1cnc(NC(=O)CSc2nc3ccccc3c(=O)[nH]2)s1 — higher, 2.14
- Cc1cccc(C)c1NC(=O)CSc1nc2ccccc2c(=O)[nH]1 — higher, 0.493
- Cc1cnc(NC(=O)CSc2ccccc2)s1 — higher, -0.175
- O=C(CCNC(=O)Cn1ccc2ccccc2c1=O)NCCN1CCN(c2cccc(Cl)c2)CC1 — lower, -0.463
- Nc1cc(=O)[nH]c(SCc2cccc(Cl)c2)n1 — lower, -0.406
- Cc1ccc(CSc2nc3ncccc3[nH]2)cc1 — higher, 1.17
- COc1ccc2nc(SCC(=O)Nc3ccc4c(c3)CCC4)[nH]c2c1 — higher, 0.226
- Cc1cc(C)cc(NC(=O)CSc2nc3ccncc3[nH]2)c1 — higher, 2.24
- Cc1ccc2nc(SCC(=O)Nc3ccc4c(c3)OCCO4)[nH]c2c1 — lower, -0.404
- Clc1ccccc1CSc1nc2ccncc2[nH]1 — higher, 0.533
- Clc1ccc(CSc2nc3ccncc3[nH]2)cc1 — higher, 0.673
- Cc1ccc(CSc2nc3ccncc3[nH]2)cc1 — higher, 2.46
- Cc1cc(C)cc(NC(=O)CSc2nc3[nH]ncc3c(=O)[nH]2)c1 — lower, -0.54
- O=C(CSc1nc2ccccc2[nH]1)Nc1ccc2c(c1)CCC2 — lower, -0.809
- COc1cc(/C=N/O)c(Br)cc1OCC(=O)Nc1ccccc1C — higher, -0.175
- COc1ccc(CCNC(=O)CCC(=O)N2CCN(S(=O)(=O)c3ccc(Cl)cc3)CC2)cc1OC — higher, -0.0943
- COc1cccc(NC(=O)c2ccc(-n3cccn3)nc2)c1 — higher, 0.109
- Cc1c(C(=O)NCCc2ccc3c(c2)OCCO3)oc2ccccc12 — lower, -0.63
- CCn1cc(C(=O)O)c(=O)c2cc(F)c(N3CCN(S(=O)(=O)c4ccc(Br)cc4)CC3)cc21 — lower, -0.406
- S=C1NC(c2ccccc2)N2C(=S)NC(c3ccccc3)N12 (configuration not stated) — lower, -1.08
- CN(CC(=O)Nc1ccc(F)c(F)c1F)C(=O)/C=C/c1ccc(Cl)cc1 — higher, -0.265
- CCN(CC)C(=O)c1cnn(-c2ccccc2)c1NC(=O)c1cccs1 — higher, -0.27
- COc1ccc(CNC(=O)C2CCN(S(=O)(=O)c3c(C)n[nH]c3C)CC2)cc1 — higher, -0.115
- Cc1c(CCOC(=O)CC23CC4CC(CC(C4)C2)C3)sc[n+]1Cc1ccccc1 — higher, 0.256
- COC(=O)c1[nH]c2ccc(F)cc2c1NC(=O)CCN1CC(C)OC(C)C1 (configuration not stated) — higher, -0.0436
- Cc1ccc(C(=O)N[C@H](C(=O)OCC(=O)NC2CCS(=O)(=O)C2)C(C)C)cc1 (some centres not stated) — higher, -0.0806
- COc1ccccc1NC(=O)c1ccc(S(=O)(=O)N(C)C)cc1 — lower, -0.403
- Cc1ccc(CN(Cc2ccco2)S(=O)(=O)c2ccc(S(=O)(=O)NCC3CCCO3)cc2)cc1 (configuration not stated) — higher, -0.00067
- Cc1ccc(-c2nnn(CC(=O)NCc3ccccc3)n2)c(-n2cnnn2)c1 — higher, -0.255
- O=C(Cn1nnc(-c2ccccc2-n2cnnn2)n1)N1CCCCC1 — higher, 0.026
- CC1CN=C(N(C(=O)Nc2ccccc2)c2ccc(S(=O)(=O)N3CCOCC3)cc2)S1 (configuration not stated) — higher, 0.945
- Cc1c(C(=O)Nc2ccc(-c3nnc4n3CCCCC4)cc2)oc2ccc(Br)cc12 — lower, -0.49
- CCCCCOc1ccc(Br)cc1/C(C)=N/NC1=NCCN1 — higher, 1.05
- CCCCOc1ccc(Br)cc1/C(C)=N/NC1=NCCN1 — higher, 1.54
- COc1ccccc1N1CCSC1C(N)=O (configuration not stated) — higher, 0.0543
- COC(=O)N1CCN(c2ccc(OC)cc2)CC1 — higher, -0.134
- COc1ccc(N2CCSC2C(=O)NN)cc1 (configuration not stated) — higher, 2.09
- O=C(CSc1nc2ccccc2n1CC(=O)N1CCCC1)Nc1nccs1 — higher, 0.452
- CCOC(=O)c1c(NC(=O)CSc2nnc(C)c(=O)[nH]2)sc2c1CCCC2 — lower, -0.522
- CC1=CC(C)(C)N(C(=O)CSc2ncn[nH]2)c2ccc(C)cc21 — higher, 0.223
- CC1=CC(C)(C)N(C(=O)c2ccccc2)c2ccc(C)cc21 — lower, -0.576
- CC1(C)NC(=O)N(CC(O)CNC23CC4CC(CC(C4)C2)C3)C1=O (configuration not stated) — higher, 0.426
- O=C(Nc1ccc(F)cc1F)c1ccc(-n2cncn2)nc1 — higher, -0.0309
- COc1ccc(C(=O)NC(=S)N2CCCCC2)cc1[N+](=O)[O-] — higher, 1.25
- CCOc1ccc(C(=O)NC(=S)N2CCN(c3ccc(C(F)(F)F)cc3[N+](=O)[O-])CC2)cc1 — higher, 0.854
- COc1cccc(OC)c1C(=O)NC(=S)N1CCN(c2ccc(C(F)(F)F)cc2[N+](=O)[O-])CC1 — higher, 0.046
- O=C(Nc1cc(C(F)(F)F)ccc1N1CCCCC1)c1cccc([N+](=O)[O-])c1 — higher, -0.0811
- CO/N=C/c1ccc(N2CCN(C(=O)c3cccc(C(F)(F)F)c3)CC2)c([N+](=O)[O-])c1 — higher, -0.0941
- O=[N+]([O-])c1cc(C(F)(F)F)ccc1N1CCN(S(=O)(=O)c2ccc3ccccc3c2)CC1 — higher, -0.295
- Cc1nn(-c2cc(C)c3ccccc3n2)c2c1CCC2 — higher, 0.557
- Cc1ccc(C)c(NC(=S)NC(NC(=O)/C=C/c2ccccc2)C(Cl)(Cl)Cl)c1 (configuration not stated) — higher, -0.264
- CC1CCCN(c2ccc(C(=O)OCC(=O)N3c4ccccc4Sc4ccccc43)cc2[N+](=O)[O-])C1 (configuration not stated) — higher, -0.269
- c1ccc2c(c1)CCCN2c1nc2ccccc2n2cnnc12 — higher, -0.203
- COc1ccc(OC)c(NC(=O)C2CC(=O)n3ncnc3N2)c1 (configuration not stated) — higher, -0.244

With `CCCC(=O)Nc1ccc(NC(=O)C23CC4CC(CC(C4)C2)C3)cn1` the z-score was 5.76 (active).
In the case of `CCCC(=O)Nc1ccc(NC(=O)C2CC2)cn1`, the z-score is reported as 13.2 (active).
`S=C(NCc1ccco1)Nc1ccc(Cl)c(Cl)c1` was tested, and the z-score was 8.32 (active).
For `S=C(N/N=C/c1ccccc1Cl)Nc1ccccc1`, the z-score was 6.51 (active).
For `Clc1cccc(CSc2nc3ccncc3[nH]2)c1`, the z-score was 9.69 (active).
For `O=C(CSc1nc2ccc(Cl)cc2[nH]1)Nc1ccc2c(c1)CCC2`, the z-score was 3.89 (active).
With `Cc1ccc(-c2nnn(CC(=O)N3CCCCC3)n2)c(-n2cnnn2)c1` the z-score was 3.32 (active).
With `CCOc1ccc(Br)cc1/C(C)=N\NC1=NCCN1` the z-score was 3.75 (active).
With `CCC(=O)N1c2ccc(C)cc2C2=NNC(=S)NC21O` (configuration not stated) the z-score was 3.09 (active).
For `CC(C)Oc1cccc(C(=O)NC(=S)N2CCN(c3ccc(C(F)(F)F)cc3[N+](=O)[O-])CC2)c1`, the z-score was 6.72 (active).
For `COc1cc(OC)cc(C(=O)NC(=S)N2CCN(c3ccc(C(F)(F)F)cc3[N+](=O)[O-])CC2)c1`, the z-score was 4.05 (active).
For `COc1cccc(C(=O)NC(=S)N2CCN(c3ccc(C(F)(F)F)cc3[N+](=O)[O-])CC2)c1`, the z-score was 4.68 (active).
